# Where a name gives a salt, the structure may show the parent alone. ± gives the standard deviation of the averaged measurements. In all, about 1,900 compounds were measured (“normalised cell viability (NPI; 0 = phenylarsine oxide control, 1 = DMSO control)”: median about 1, lowest 2% from about 0.039 on). The sample holds the lowest values, similar compounds and a random draw of the others, so the mix is not that of the screen.
# Tested on: NCI-H1944
# Experiment: normalised cell viability (NPI; 0 = phenylarsine oxide control, 1 = DMSO control) (fraction of DMSO control); NCI-H1944 is a non-small cell lung cancer line; higher = more viable cells (less compound toxicity)
# Settings: 6 days
# [1] = glucocorticoid arm: hydrocortisone 2.75 uM co-treatment, compound 1 µM
# [2] = glucocorticoid arm: hydrocortisone 2.75 uM co-treatment, compound 5 µM
# [3] = glucocorticoid arm: hydrocortisone 2.75 uM pre-treated 2 days and continued, compound 1 µM
# [4] = glucocorticoid arm: hydrocortisone 2.75 uM pre-treated 2 days and continued, compound 5 µM
# [5] = glucocorticoid arm: vehicle, compound 1 µM
# [6] = glucocorticoid arm: vehicle, compound 5 µM
# 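Also: CTB read-out in 384-well plates, triplicate wells, NPI normalised per plate against 1 µM phenylarsine oxide (0) and 0.1% DMSO (1) controls.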
SMILES,normalised cell viability [1],normalised cell viability [2],normalised cell viability [3],normalised cell viability [4],normalised cell viability [5],normalised cell viability [6]
CCN(CC)Cc1ccc2cc(COC(=O)Nc3ccc(C(=O)NO)cc3)ccc2c1 [Givinostat (ITF2357)],0.726 ± 0.049,0.00151 ± 0.0022,1 ± 0.018,0.0193 ± 0.0045,0.139 ± 0.006,0.000221 ± 0.0011
COc1ccc(Cn2ccc3ccc(C(=O)NO)cc32)cc1,0.959 ± 0.041,1.01 ± 0.029,0.923 ± 0.12,1.04 ± 0.04,0.9977 ± 0.004,1.002 ± 0.0076
CCN(CC)CCNC(=O)c1ccc(NC(C)=O)cc1 [N-Acetylprocainamide hydrochloride],0.9787 ± 0.0049,0.974 ± 0.0099,0.9943 ± 0.0067,0.977 ± 0.027,0.9883 ± 0.0038,0.9807 ± 0.0087
O=C(/C=C/c1ccc2ccccc2n1)c1ccncc1,1.01 ± 0.013,1.067 ± 0.0058,1.02 ± 0.01,1.02 ± 0.015,1.01,1.01 ± 0.01
NC(Cc1cccc(-c2ccccc2CP(=O)(O)O)c1)C(=O)O (stereo not drawn) [Phenylbenzene-omega-phosphono-alpha-amino acid],0.9963 ± 0.0055,1.1 ± 0.021,1.06 ± 0.087,1.04 ± 0.021,1.017 ± 0.0058,1.03 ± 0.01
Cc1ccc(S(=O)(=O)C=CC#N)cc1,0.979 ± 0.013,0.976 ± 0.0056,0.9813 ± 0.0023,0.997 ± 0.023,0.988 ± 0.011,0.688 ± 0.081
CC(C)(C)c1ccc(S(=O)(=O)/C=C/C#N)cc1,0.9913 ± 0.008,0.41 ± 0.055,0.9847 ± 0.007,0.9755 ± 0.0021,0.972 ± 0.0092,0.00936 ± 0.004
CC(/C=C/c1cccc(Oc2ccc(F)cc2)c1)N(O)C(N)=O (stereo unspecified),1.017 ± 0.0058,1.07 ± 0.01,1.01 ± 0.011,1.06 ± 0.014,1.02 ± 0.015,1.023 ± 0.0058
"O=C(O)[C@@H]1C[C@H](C(=O)O)N1 [cis-Azetidine-2,4-dicarboxylic acid]",0.992 ± 0.0044,0.97 ± 0.015,0.997 ± 0.012,1,0.9863 ± 0.0029,0.976 ± 0.011
OC[C@H]1NC[C@H](O)[C@@H](O)[C@@H]1O [1-Deoxynojirimycin hydrochloride],1.01 ± 0.011,0.984 ± 0.025,0.995 ± 0.015,0.969 ± 0.0066,1.003 ± 0.0058,0.991 ± 0.013
CN(C)CCC(c1ccc(Cl)cc1)c1ccccn1 (racemic) [(±)-Chlorpheniramine maleate],0.9833 ± 0.0025,0.985 ± 0.018,0.9843 ± 0.0078,0.991 ± 0.028,0.9727 ± 0.0021,0.987 ± 0.0069
"OC[C@H]1NC[C@@H](O)[C@@H]1O [1,4-Dideoxy-1,4-imino-D-arabinitol]",0.9993 ± 0.0011,0.9807 ± 0.0015,0.997 ± 0.014,0.976 ± 0.027,1.002 ± 0.007,0.992 ± 0.012
COc1ccc(-c2ccc3ncc4c(c3c2)n(-c2ccc(N3CCNCC3)c(C(F)(F)F)c2)c(=O)n4C)cn1,0.00163 ± 0.00092,0.000434 ± 0.00018,0.25 ± 0.021,0.0016 ± 0.00014,0.000974 ± 0.00058,0.000275 ± 0.00038
Cn1c(=O)n(-c2ccc(C(C)(C)C#N)cc2)c2c3cc(-c4cnc5ccccc5c4)ccc3ncc21,0.421 ± 0.017,0.496 ± 0.04,0.629 ± 0.0076,0.633 ± 0.071,0.255 ± 0.013,0.408 ± 0.047
"c1ccc(C2CN3CCSC3=N2)cc1 (single isomer, unassigned; (-)) [(-)-Tetramisole hydrochloride]",1.017 ± 0.0058,1.01 ± 0.015,1.02 ± 0.015,1.02 ± 0.015,1.02,1.02 ± 0.015
O=Nc1c(-c2c(O)[nH]c3cc(Br)ccc23)[nH]c2ccccc12,1.15 ± 0.01,1.24 ± 0.032,1.127 ± 0.011,1.16 ± 0.031,1.04 ± 0.01,1.07 ± 0.01
CCN1CCN(Cc2ccc(Nc3ncc(F)c(-c4cc(F)c5nc(C)n(C(C)C)c5c4)n3)nc2)CC1,0.493 ± 0.041,0.312 ± 0.06,0.528 ± 0.03,0.599 ± 0.14,0.252 ± 0.028,0.000109 ± 0.00093
N=C(NC(=O)c1nc(Cl)c(N)nc1N)Nc1ccccc1 [Phenamil methanesulfonate],1.01 ± 0.011,1.04 ± 0.025,0.894 ± 0.22,1.06 ± 0.025,1.007 ± 0.0058,0.9977 ± 0.004
CCCCOc1c(C(=O)c2c(F)cc(C)cc2F)c[nH]c2nncc1-2,0.91 ± 0.018,0.988 ± 0.017,0.9857 ± 0.0032,1.02 ± 0.022,0.561 ± 0.04,0.861 ± 0.018
CN(C)CCCn1cc(C2=C(c3c[nH]c4ccccc34)C(=O)NC2=O)c2ccccc21,0.992 ± 0.017,1.06 ± 0.011,1.01 ± 0.02,1.01 ± 0.059,1.03 ± 0.011,1.05
Cn1cc(C2=C(c3cn(CCCSC(=N)N)c4ccccc34)C(=O)NC2=O)c2ccccc21 [Ro 31-8220 Mesylate],0.998 ± 0.013,0.125 ± 0.013,0.973 ± 0.036,0.297 ± 0.087,1.013 ± 0.0058,0.0242 ± 0.0022
"O=Nc1ccc2oc(=O)ccc2c1 [6-Nitroso-1,2-benzopyrone]",1.02 ± 0.01,1.02 ± 0.015,1.027 ± 0.0058,0.857 ± 0.29,1.013 ± 0.0058,1.02 ± 0.01
"CN(C)CCC(c1ccc(Br)cc1)c1ccccn1 (single isomer, unassigned; (+)) [(+)-Brompheniramine maleate]",1.01 ± 0.017,1.023 ± 0.0058,1.05 ± 0.04,1.03 ± 0.021,1.006 ± 0.0069,1.02 ± 0.011
"Nc1ncnc2c1ncn2[C@@H]1O[C@H](COP(=O)(O)CP(=O)(O)OP(=O)([O-])O)[C@@H](O)[C@H]1O.[Li+] [alpha,beta-Methylene adenosine 5'-triphosphate lithium salt]",1.02 ± 0.011,1 ± 0.036,1.01 ± 0.014,0.992 ± 0.013,1.005 ± 0.0081,1.02 ± 0.021
Cc1nc(N=Nc2cc(S(=O)(=O)O)c3cc([N+](=O)[O-])cc(S(=O)(=O)O)c3c2)c(COP(=O)(O)O)c(C=O)c1O [PPNDS tetrasodium],1.001 ± 0.0085,1.01 ± 0.037,1.013 ± 0.0058,0.857 ± 0.27,0.9973 ± 0.0021,0.999 ± 0.0098
CC(NC(=O)C(O)c1cc(F)cc(F)c1)C(=O)NC1C(=O)N(C)c2ccccc2-c2ccccc21 (stereo unspecified),0.973 ± 0.013,0.995 ± 0.017,0.977 ± 0.015,1.007 ± 0.0058,0.9893 ± 0.0038,0.9993 ± 0.0011

# Source: the supplement of paper PMC8285479
